Screening results (PubChem BioAssay)
Shown are actives, neighbours in structure and some others; about 8.1% of the full set was active somewhere.
VP16 counter – VP16 counterscreen qHTS for inhibitors of ROR gamma transcriptional activity. Drosophila S2 Gal4-VP16 UAS-luciferase, luminescence, 20 h. Potency, µM (titrated, usually from 53.6 µM), without a hit: at the top dose activity, negative = inhibition, actives largely listed as inhibitors. 310,000 compounds, 3.5% hits. AID 2546, 2010;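 note: Gal4-VP16 expression switched on by copper sulfate through the metallothionein promoter; % is set by controls: 0 for no effect and ±100 for the full control effect; nearly all actives have a fitted effect of over 50% in size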
Epigenetic derep – Quantitative High-Throughput Screen for Regulators of Epigenetic Control. murine LDR cells, GFP reporter derepression, 30 h. Potency, µM (series often up to 53.9 µM), inactives show at the highest dose GFP activation, most hits filed as activators. 280,000 compounds, 0.2% hits. AID 1865, 2009; note: % of control where 0% means no effect; nearly all actives have a fitted effect of over 60% in size
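Murine LDR cells bearing a silenced CMV-driven GFP reporter were exposed to compound for 30 h at 37 C. After PBS washes, GFP-positive cells (20-120 um objects) counted by laser-scanning microplate cytometry.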
RORg inh – qHTS for inhibitors of ROR gamma transcriptional activity; Nuclear receptor ROR-gamma (Mus musculus), P51450; 310,000 compounds, 5.4% hits; Drosophila S2 Gal4-RORgamma UAS-luciferase reporter, 20 h; Potency, µM (highest dose often 53.6 µM), for inactives: top-dose activity change, negative = inhibition, hits mostly inhibitors; note: % is set by controls: 0 for no effect and ±100 for the full control effect; nearly all actives have a fitted effect of over 60% in size
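Luciferase reporter read in Schneider cells carrying Gal4-RORγ (mouse) and UAS-Photinus luciferase; cells given compound 1 h before 700 uM copper sulfate induction, then incubated 20 h at ambient temperature.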
ClpP mod – qHTS Assay for Activators of ClpP; ATP-dependent Clp protease proteolytic subunit (Bacillus subtilis (strain 168)), P80244; purified B. subtilis ClpP, FRET peptide cleavage, 20 min; Potency, µM (top dose mostly 57.5 µM), for the others: at the highest dose activity change, negative = active; 340,000 compounds, 1.9% hits; active = well fitted falling curve with a large enough effect; inconclusive = small, poorly fitted or top-dose-only effect; inactive = no such curve, though single readings can be large or run the other way; note: the source files actives as falling curves though it sought activators and does not explain the sign; nearly all actives have a fitted effect of over 65% in size
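FRET quenching reversal measured ClpP activation: 10 microg/mL B. subtilis ClpP at pH 8 with the FRET-FV decapeptide, read at 430 nm after 320 nm excitation. The 20-min minus 0-min signal was scaled between DMSO/no-enzyme wells and ADEP (5.8 microM final).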
Sfp inh – qHTS Assay for Inhibitors of Bacillus subtilis Sfp phosphopantetheinyl transferase (PPTase). Potency, µM, for the others: largest response in the series, negative = inhibition, most hits filed as inhibitors. Biochemical Sfp PPTase activity, qHTS. AID 1490, 2009. 310,000 compounds, 3.5% hits. 4'-phosphopantetheinyl transferase ffp (Bacillus subtilis), Q9F4F7;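 note: the enzyme is Sfp with the accession as filed and its product quenches rhodamine fluorescence; 0% = enzyme reaction without inhibitor and -100% = no enzyme wells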
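Fluorescence-quenching assay with 15 nM Sfp, 5 uM rhodamine-CoA and 12.5 uM BHQ-2-labelled ybbR peptide in pH 7.6 Hepes/MgCl2 buffer. Enzyme was pre-incubated with compound for 15 min at room temperature. Rate was taken from the 30-min fluorescence change (525/598 nm).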
PINK1 expr mod – A Quantitative High throughput Screen to Identify Chemical Modulators of PINK1 Expression; 410,000 compounds, 0.2% hits; Potency, µM (highest dose often 76.6 µM), for inactives: at the highest dose activation (PINK1 increase), actives largely listed as activators; PINK1 immunofluorescence, high-content cytometry, 24 h; active = well fitted activation curve with a large enough effect; inconclusive = small, poorly fitted or top-dose-only effect; cell line not stated here; note: % of control where 0% means no effect; nearly all actives have a fitted effect of over 65% in size
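PINK1 protein, normally rapidly degraded, was detected by immunofluorescence after 24 hour compound treatment of a stable cell line. Titration data (5 concentrations) came from laser-scanning cytometry, with CCCP-treated wells as controls.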
Active calls of the source: *; ? = inconclusive; . = no result given; [ ] = remark or other dose. Unless noted, calls come from the whole dose curve; as a rule, active = well fitted curve in the direction sought with a large enough effect; inconclusive = small, poorly fitted or top-dose-only effect, or another doubt; inactive = no such curve, though single readings can be large; an effect the other way counts as inactive or inconclusive. Potency is the fitted concentration of half-maximal effect.

SMILES | VP16 counter | Epigenetic derep | RORg inh | ClpP mod | Sfp inh | PINK1 expr mod
CCCCCn1c(=S)[nH]c2cc(C(=O)N3CCCC3)ccc2c1=O | 14% | 0% | 3.2µM* | 0% | 20% | -1%
CCCCOc1ncnc2c1[nH]c1ccc(F)cc12 | 7.9µM* | -1% | ? | 16µM* | 10% | .
CCOC(=O)C1=C(N)N2C(=O)C(C)SC2=C(C(=O)OCC)C1c1ccccc1 (stereo not drawn) | 13µM* | 1% | ? | 1% | 8% | -1%
COc1cc(S(=O)(=O)N2CCN(Cc3ccccc3)CC2)ccc1Br | 23% | 0% | -21% | ? | 0% | 0%
CCCCNc1nc(C)nc2c1nc(-c1ccccc1)n2CCCN1CCCCC1C (stereo not drawn) | -7% | 4% | -20% | . | 24% | .
CCSc1nnc(NC(=O)c2cc(=O)c3cc(C)ccc3o2)s1 | . | -2% | . | 1% | . | 4%
Cn1ccnc1C1CCCCN1C(=O)CN1Cc2ccccc2OC(c2ccccc2F)C1 (stereo not drawn) | . | . | . | . | . | 0%
N=C1/C(=C\c2ccc(-c3cccc(Cl)c3)o2)C(=O)N=C2SC=C(c3ccccc3)N12 | 0% | -1% | 58% | 0% | 6.3µM* | 1%
O=C(NCc1ccco1)c1ccc2c(=O)n(Cc3ccco3)c(SCC(=O)N3CCCC3)nc2c1 | -3% | -1% | 25% | -9% | 40µM* | 6%[38.3 µM]
Cc1cc(Br)ccc1NC(=S)N1CCOCC1 | 1% | 0% | 13µM* | . | 13% | 1%
COCCCNC(=S)NNC(=O)c1cc(-c2cccnc2)nc2ccccc12 | -27% | . | -34% | 3% | 30% | 1%
COC(=O)c1sccc1S(=O)(=O)N(CC(=O)NCc1ccc(C)cc1)c1ccc(C)c(C)c1 | . | 4% | . | 0% | . | 5%
Cc1ccc(C)c(NC(=O)c2ccccc2NS(=O)(=O)c2cc([N+](=O)[O-])ccc2C)c1 | 14µM* | 2% | ? | -1% | 2% | 8.9µM*
Cc1cccc(Cc2c(C)nc3c(C(=O)N4CCN(Cc5ccc6c(c5)OCO6)CC4)cnn3c2C)c1 | ? | ? | ? | 22µM* | -9% | ?
Cc1ccccc1NC(=S)NC(=O)CCc1ccccc1 | -10% | -2% | 19% | 0% | -14% | 5%[38.3 µM]
CC(C)NC(=O)[C@@H]1C[C@@H](Sc2ccccn2)CN1C1CCN(C)CC1 | . | . | . | . | . | 0%
Cc1ccc(Cl)cc1NC(=O)N1CCC(CN2CCCCCC2)CC1 | . | 0% | . | 1% | . | 2%
COc1cc(/C=C(/C#N)c2nc(-c3cc4ccccc4oc3=O)cs2)ccc1O | . | ? | . | -1% | . | 30%
CCc1cccc(CC)c1NC(=O)CCS(=O)(=O)c1ccc(Br)s1 | . | -1% | . | 0% | . | 14%
COc1ccc(-c2ccc(=O)n(CC(=O)NCCc3ccccc3)n2)cc1 | . | 0% | . | -12% | . | 1%
O=C(NCCN1CCCCC1)c1ccc(/C=N/O)nc1 | -7% | . | -3% | 1% | -14% | 3%
COc1ccc(CN2CCc3cc(OC)c(OC)cc3C2)cc1O | 4% | 1% | -5% | -4% | -15% | 6%
CN1/C(=C\C(=O)Nc2ccc(Cl)cc2)C(C)(C)c2ccccc21 | ? | 1% | ? | . | 9% | ?
CC(C)CN(C(=O)CN1CCN(c2ccc(O)cc2)CC1)c1c(N)n(CC(C)C)c(=O)[nH]c1=O | 3% | 0% | 5% | -10% | 25µM* | -3%
Cn1nnnc1NC(=O)c1ccccc1Cl | . | . | . | 2% | -16% | 7%
SMILES | VP16 counter | Epigenetic derep | RORg inh | ClpP mod | Sfp inh | PINK1 expr mod
S=C(Nc1ccc(Cl)cc1)Nc1cccc2cnccc12 | -1% | 1% | -20% | 1% | ? | ?
COc1ccc(NC(=S)NC(=O)c2ccc(Br)o2)cc1 | ? | -1% | 1µM* | 2% | ? | 2%
COC(=O)Cc1[nH]nc2c1C(C1C=CCCC1)C(C#N)=C(N)O2 (stereo not drawn) | -18% | -5% | 8% | 7.1µM* | 2% | 1%
Cc1sc(NC(=O)CCl)c(C(=O)c2ccccc2)c1C | -2% | -2% | 13% | 0% | 22µM* | -5%
N#CC1=C2N=C(N)c3c(sc4c3CCCCC4)N2C2=C(C(=O)CCC2)C1c1ccccc1 (stereo not drawn) | ? | 1% | 11µM* | -1% | -25% | 2%
S=C(NCCCCNC(=S)NCc1ccccc1)NCc1ccccc1 | -16% | . | ? | . | -12% | 2%
COc1cccc(C(=O)NNC(=O)c2cccnc2)c1 | -6% | . | -3% | . | 27% | 4%
COc1cc(/C=C/c2ccc(O)cc2)cc(OC)c1 | ? | -1% | ? | -28% | 56µM* | 5%
O=C(CN1CCCc2ccccc21)N/N=C/c1ccccc1O | 0.32µM* | 3% | 0.25µM* | 28µM* | -19% | 0%
Fc1ccccc1NC(=S)NCCc1cccc(Cl)c1 | 10µM* | . | 7.1µM* | -1% | 7% | 3%
CCCCNC(=S)NNC(=O)c1csc(C(C)C)c1 | ? | 1% | 7.9µM* | 3% | 10% | -3%[38.3 µM]
Cc1ccc(-n2ncc3c(N(C)Cc4ccccc4)ncnc32)cc1 | . | -1% | . | 32µM* | . | 0%
O=c1cc(-c2cccc(F)c2)[nH]c2cc(Cl)ccc12 | -2%[96.6 µM] | -1%[96.6 µM] | -10%[96.6 µM] | . | 7% | .
Cn1c(=O)c(Cc2ccccc2)c(O)c2ccccc21 | 4% | 5% | 3% | 25µM* | 22% | 0%[38.3 µM]
CCOC(=O)c1cnc2ccc(C)cc2c1Nc1ccc(N(CC)CC)cc1 | . | -1% | . | -5% | . | ?
CCOC(=O)C1CCN(C(=O)CN2C(=O)C(C(C)C)Oc3ccccc32)CC1 (stereo not drawn) | 0% | . | 0% | 3.5µM* | -2% | 1%
Cc1ccc(-n2c(C)cc(-c3csc(N)n3)c2C)cc1 | -3% | -1% | -2% | 0% | ? | ?
